# From PubChem BioAssay (NCI)
# The panel holds about 83,000 compounds, 20% with a hit somewhere; the sample as a whole holds those more often.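 Assay: single dose, 48 h. Readout: percent growth (0 = no net growth; negative = cell death). Active: <10.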 Values without a mark were called inactive. Active and inactive are the calls of the source.
# What was measured:
# Test in all cases: NCI-60 one-dose screen, 48 h (100 = growth as untreated, 0 = no growth, -100 = all killed)
# Conditions in all cases: 10 µM unless noted
# HCT-15 colon = system: HCT-15 colon
# HT29 colon = system: HT29 colon
# SNB-75 CNS = system: SNB-75 CNS
# SNB-19 CNS = system: SNB-19 CNS
# PC-3 prostate = system: PC-3 prostate
# SK-MEL-5 melanoma = system: SK-MEL-5 melanoma
# UACC-62 melanoma = system: UACC-62 melanoma
# LOX IMVI melanoma = system: LOX IMVI melanoma
# SK-MEL-28 melanoma = system: SK-MEL-28 melanoma
# U251 CNS = system: U251 CNS
SMILES,growth (HCT-15 colon),growth (HT29 colon),growth (SNB-75 CNS),growth (SNB-19 CNS),growth (PC-3 prostate),growth (SK-MEL-5 melanoma),growth (UACC-62 melanoma),growth (LOX IMVI melanoma),growth (SK-MEL-28 melanoma),growth (U251 CNS)
O=C1N/C(=N/O)S/C1=C/c1cn(-c2ccccc2)nc1-c1ccccc1,86.5%,112%,70.6%,107%,89.3%,102%,102%,68.6%,113%,–
CC1=NN(c2cccc(Cl)c2)C(=O)/C1=C\c1cn(CC(O)CN2CCCCC2)c2ccccc12 (stereo not drawn),36.8%,-57.3% (active),87.2%,84.2%,62.3%,55.5%,-47.4% (active),11%,-28.1% (active),–
CCOC(=O)Cc1csc2nc(-c3ccccc3)nn12,113%,106%,105%,90.2%,101%,107%,98.6%,89%,117%,–
O=C(c1ccccc1)c1ccc(N2C(=O)C3C4c5ccccc5C(/C=C/C(=O)c5ccccn5)(c5ccccc54)C3C2=O)cc1 (stereo not drawn),-21.7% (active),9.38% (active),46.7%,28.2%,–,49.7%,21%,-76.6% (active),13.4%,–
Cc1cc(-c2ccccc2)cc(SC#N)[n+]1[O-],24.7%,50.6%,78.5%,41.2%,38.7%,32.6%,28.8%,29.7%,45.1%,–
CC1(C)CC(=O)c2c(ccc(C(=O)C[C@H](N)CO)c2N)O1,4.43% (active),2.53% (active),75.9%,34.7%,45.3%,47.2%,11%,-61.7% (active),38%,–
Cc1cc(=O)c2cc3nc(-c4cccnc4)oc3c(Br)c2o1,106%,103%,–,131%,99.6%,105%,104%,98%,119%,97.8%
Nc1c(C(=O)c2ccc(Cl)s2)sc2nc3c(cc12)CCCC3,107%,94.2%,103%,105%,88.4%,96.8%,106%,96.8%,119%,–
CCCCN(Cc1ccc(C(=O)NO)cc1)C(=O)Nc1ccc(OCCCCCCCCCn2cc(CCCCC(=O)N[C@H](C(=O)N3C[C@H](O)C[C@H]3C(=O)NCc3ccc(-c4scnc4C)cc3)C(C)(C)C)nn2)cc1,88.7%,19.8%,34.6%,29.5%,27.8%,–,35.9%,23.2%,62.8%,–
O=c1cc(-c2ccc(OCc3ccccc3)cc2)oc2c(I)c(OCc3ccccc3)cc(OCc3ccccc3)c12,–,105%,79.7%,104%,94.7%,85.1%,90.3%,101%,107%,90.1%
COc1ccc(O)c(-c2cc(-c3ccccc3)c(C#N)c(=O)[nH]2)c1,100%,118%,93.8%,103%,78.3%,73.7%,86.1%,64.3%,113%,–
CCN(CC)CCOC(=O)Nc1ccccc1Cl,102%,80.4%,108%,99.4%,71.7%,105%,99.2%,101%,108%,–
COC1=CC(c2ccc[nH]2)=N/C1=C\c1[nH]c(C)c(C(=O)OCCn2cc(CCC[C@@H]3Cc4cc(O)ccc4C4CC[C@]5(C)[C@@H](O)CC[C@H]5C43)nn2)c1C (stereo partly drawn),25%,18.9%,44.7%,–,50.4%,88.2%,–,-17% (active),94.5%,47.1%
CCn1c(Sc2nnc(NC(=O)CSC(=S)N3CCCCC3)s2)nc2c1c(=O)n(C)c(=O)n2C,–,41.3%,88.7%,87.5%,79.2%,85.4%,60.8%,81.5%,78.1%,96.2%
Nc1ccc(CCCCc2ccccc2)c(Cl)c1,–,96.3%,75.2%,94.6%,90.1%,–,93.4%,99.2%,98.8%,77.7%
O=C(NCCOCCOCCOCCNC(=O)c1cc2c(o1)C(=O)c1ccccc1C2=O)NC12CC3CC(CC(C3)C1)C2,–,1.21% (active),-99.6% (active),-2.04% (active),12.1%,-97.7% (active),-93.6% (active),-46.2% (active),-40.8% (active),-22% (active)
Cc1nc(Nc2ccc(NC(=S)Nc3ccccc3)cc2)nc2nc(Nc3cccc(Cl)c3)[nH]c(=O)c12,–,114%,84.7%,102%,93.1%,–,102%,92%,93.2%,92%
NC(=S)c1csc(CCNC(=O)c2ccccc2)n1,–,107%,97.7%,107%,–,115%,105%,110%,–,97.6%
Cc1cccc(-c2cc(O)c(C(=O)N3CCOCC3)s2)c1,–,52.2%,33.5%,31.5%,60.5%,26%,34.5%,33.2%,56.9%,28.6%
CCOC(=O)c1ccc(NC(=O)CCCN(CC)CC)cc1,–,88.6%,106%,111%,78.3%,110%,104%,97.7%,109%,–
C=C(C)[C@@H]1CC[C@]2(CN)CC[C@]3(C)[C@H](CC[C@@H]4[C@@]5(C)CCC(N)[C@@](C)(CO)[C@@H]5CC[C@]43C)[C@@H]12 (stereo partly drawn),–,-60.6% (active),75.6%,-10.5% (active),6.4% (active),-97.2% (active),-79.6% (active),–,-94.2% (active),-93.8% (active)
Cc1nc(Nc2ccc(NC(=S)Nc3ccccc3)cc2)c2ccccc2n1,–,107%,104%,105%,99.2%,–,95.1%,97.9%,108%,101%
CCCCN1CCN(c2ccc3nc(-c4ccc5nc(-c6cc(OC)c(OC)c(OC)c6)[nH]c5c4)[nH]c3c2)CC1,–,56%,38.7%,71.9%,–,44.8%,39.5%,40.7%,–,56.3%
COc1ccc2c(c1)/C(=C\c1sc(=S)[nH]c1O)C(C(=O)O)=N2,–,104%,84.6%,100%,99.4%,101%,91.4%,96.6%,111%,98.3%
Cc1cn(C2CCCCC2)c(=O)[nH]c1=O,–,96%,94.4%,114%,–,105%,109%,111%,109%,108%
CNC(=O)c1c(NC(=O)c2ccc(C(C)(C)C)cc2)sc2c1CCC(=O)C2,–,3.63% (active),-27.8% (active),17.7%,-0.67% (active),-83.1% (active),0.579% (active),8.5% (active),12.2%,4.12% (active)
Cc1nc2ccccc2c(/C=C/c2ccc(Cl)cc2)c1C(=O)/C=C/c1ccc(Cl)cc1,–,3.75% (active),81.5%,-48.2% (active),-18% (active),-71.7% (active),-42.9% (active),-93.8% (active),–,–
